Experimental data from PubChem BioAssay.
Active and inactive are the calls of the source.

Assays:
[1] = optical density shifts of acrAB sulA E. coli – strain DRC41, OD650, 48 h, E. coli filamentation inducer project, primary screen (AID 1152); settings: higher = more signal, called active from +8 up or from −8 down;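 note: E. coli MC1000 strain DRC41 lacking acrAB efflux pump and sulA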
[2] = probe aLefty1 binding on compound microarray – biochemical, small-molecule microarray, 635/667 nm fluorescence, primary screen (AID 1153); settings: higher = more signal;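 note: score merges spot fluorescence with signal-to-noise ratio from the scanned slide images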
[3] = plasmodial surface anion channel blockers, osmotic lysis – cell-based, P. falciparum Indochina, OD700, 1 h, primary screen (AID 1154); settings: P. falciparum Indochina infected RBC osmotic lysis, higher = more signal, called active from +8 up or from −8 down
[4] = plasmodial surface anion channel blockers, osmotic lysis – cell-based, P. falciparum Indochina, OD700, 2 h, primary screen (AID 1155);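 note: lysis reports solute entry through the parasite surface anion channel PSAC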; settings: P. falciparum Indochina infected erythrocytes, higher = more signal, called active from +8 up or from −8 down
[5] = changes in parasitized red cell lysis, either direction – P. falciparum Indochina, OD700, 3 h, PSAC antagonist project, primary screen (AID 1156); settings: P. falciparum-infected erythrocytes, osmotic lysis, higher = more signal, called active from +8 up or from −8 down
[6] = plasmodial surface anion channel blockers, osmotic lysis – cell-based, P. falciparum Indochina, OD700, 18 h, primary screen (AID 1157); settings: P. falciparum Indochina infected erythrocytes, osmotic lysis OD700, 18 h; higher = more signal, called active from +8 up or from −8 down
[7] = S6 kinase pathway phospho-S6 level changes – cell-based, A549, cytoblot, luminescence, serum-stimulated, primary screen (AID 1158); settings: 5 h, higher = more signal;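 note: serum-stimulated A549 lung adenocarcinoma cells; signal is phosphorylated S6 detected by cytoblot immunostaining with HRP secondary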
[8] = target: NADPH oxidase 2 (Homo sapiens) (UniProt P04839); test: compounds shifting NOX2 Amplex Red fluorescence – cell-based, HEK293-NOX2, PMA-stimulated, NOX inhibitor project, primary screen (AID 1159); settings: 45 min, higher = more signal, called active from +8 up or from −8 down; note: test concentration not given here
[9] = target: NADPH oxidase 4 (Homo sapiens) (UniProt Q9NPH5); test: compounds shifting NOX4 Amplex Red fluorescence – cell-based, HEK293-NOX4, tetracycline-induced, NOX inhibitor project, primary screen (AID 1160); settings: HEK293-NOX4, Amplex Red H2O2 fluorescence, 45 min; higher = more signal, called active from +8 up or from −8 down
[10] = target: NADPH oxidase 5 (Homo sapiens) (UniProt Q96PH1); test: compounds shifting NOX5 Amplex Red fluorescence – cell-based, HEK293-NOX5, NOX inhibitor project, primary screen (AID 1161); settings: HEK293-NOX5, ionomycin, 45 min, higher = more signal
Sequence of NADPH oxidase 5 (Homo sapiens) (Q96PH1 whole entry, looked up): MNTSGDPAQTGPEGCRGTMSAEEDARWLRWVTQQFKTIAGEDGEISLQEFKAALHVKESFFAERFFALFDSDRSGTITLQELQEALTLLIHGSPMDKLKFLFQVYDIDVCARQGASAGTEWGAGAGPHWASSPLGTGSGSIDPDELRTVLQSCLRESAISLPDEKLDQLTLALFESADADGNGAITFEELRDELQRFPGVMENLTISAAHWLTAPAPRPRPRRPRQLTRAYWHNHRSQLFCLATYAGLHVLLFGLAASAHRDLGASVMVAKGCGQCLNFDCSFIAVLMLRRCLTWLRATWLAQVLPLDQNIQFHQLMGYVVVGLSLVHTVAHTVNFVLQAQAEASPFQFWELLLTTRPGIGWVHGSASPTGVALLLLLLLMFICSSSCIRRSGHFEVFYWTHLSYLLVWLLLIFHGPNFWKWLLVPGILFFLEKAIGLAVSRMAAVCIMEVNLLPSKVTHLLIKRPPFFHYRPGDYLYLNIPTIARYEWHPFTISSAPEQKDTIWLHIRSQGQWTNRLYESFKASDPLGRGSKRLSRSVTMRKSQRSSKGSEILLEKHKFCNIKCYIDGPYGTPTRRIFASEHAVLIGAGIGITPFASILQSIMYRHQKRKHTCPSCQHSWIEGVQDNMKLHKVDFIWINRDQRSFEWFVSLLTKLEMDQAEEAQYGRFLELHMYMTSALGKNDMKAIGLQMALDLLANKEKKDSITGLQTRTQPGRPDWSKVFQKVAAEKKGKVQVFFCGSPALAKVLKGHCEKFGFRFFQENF

Sequence of NADPH oxidase 2 (Homo sapiens) (P04839 whole entry, looked up): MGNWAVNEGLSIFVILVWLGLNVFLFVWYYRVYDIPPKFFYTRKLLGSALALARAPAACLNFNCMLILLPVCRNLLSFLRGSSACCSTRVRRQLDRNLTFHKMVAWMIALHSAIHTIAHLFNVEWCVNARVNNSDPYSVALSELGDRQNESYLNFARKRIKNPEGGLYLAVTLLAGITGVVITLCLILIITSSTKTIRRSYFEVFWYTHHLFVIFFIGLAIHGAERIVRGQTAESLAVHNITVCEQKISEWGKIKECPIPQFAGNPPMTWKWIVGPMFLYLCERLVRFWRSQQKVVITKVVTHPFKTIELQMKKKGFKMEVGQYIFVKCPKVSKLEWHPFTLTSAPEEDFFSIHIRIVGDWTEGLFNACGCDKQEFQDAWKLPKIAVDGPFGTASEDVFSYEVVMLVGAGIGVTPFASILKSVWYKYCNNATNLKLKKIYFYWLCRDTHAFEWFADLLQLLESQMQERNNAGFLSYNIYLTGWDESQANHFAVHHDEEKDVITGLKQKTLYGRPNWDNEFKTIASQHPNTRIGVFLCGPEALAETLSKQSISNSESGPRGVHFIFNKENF
Sequence of NADPH oxidase 4 (Homo sapiens) (Q9NPH5 whole entry, looked up): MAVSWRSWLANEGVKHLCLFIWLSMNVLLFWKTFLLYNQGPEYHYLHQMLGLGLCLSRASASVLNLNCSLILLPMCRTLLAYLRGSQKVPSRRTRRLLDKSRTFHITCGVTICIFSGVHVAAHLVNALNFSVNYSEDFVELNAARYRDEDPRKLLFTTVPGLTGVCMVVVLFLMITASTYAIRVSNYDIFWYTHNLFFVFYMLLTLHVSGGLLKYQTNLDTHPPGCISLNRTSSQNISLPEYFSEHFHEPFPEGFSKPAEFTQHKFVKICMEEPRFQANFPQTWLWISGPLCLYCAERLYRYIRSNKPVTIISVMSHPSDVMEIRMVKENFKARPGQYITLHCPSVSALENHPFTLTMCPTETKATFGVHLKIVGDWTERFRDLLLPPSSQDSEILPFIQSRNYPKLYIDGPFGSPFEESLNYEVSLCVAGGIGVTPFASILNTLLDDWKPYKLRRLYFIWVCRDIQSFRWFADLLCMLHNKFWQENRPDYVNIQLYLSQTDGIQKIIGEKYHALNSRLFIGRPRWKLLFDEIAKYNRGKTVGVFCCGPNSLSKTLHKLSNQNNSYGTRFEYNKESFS

| SMILES | z-score [1] | composite z-score [2] | z-score [3] | z-score [4] | z-score [5] | z-score [6] | z-score [7] | z-score [8] | z-score [9] | z-score [10] |
| --- | --- | --- | --- | --- | --- | --- | --- | --- | --- | --- |
| COCCOC(=O)N1C(=O)[C@@]2(c3cc(C#CCNC(N)=O)ccc31)[C@H](c1ccccc1OCCO)N1[C@H](c3ccccc3)[C@H](c3ccccc3)OC(=O)[C@H]1[C@@H]2C(=O)N1CCCCCCC1 | -0.583 (inactive) | 0.359 | 1.21 (inactive) | 0.696 (inactive) | 0.346 (inactive) | 0.238 (inactive) | -0.418 | 1.39 (inactive) | 1.05 (inactive) | 0.903 |
| C=CCOC(=O)[C@@H]1[C@H]2C(=O)O[C@H](c3ccccc3)[C@H](c3ccccc3)N2[C@H](c2ccc(OCCOC(=O)[C@H]3C[C@H]4C(=O)N[C@@H](CCCCN(C)C)C(=O)N4[C@H]3c3cccc(OCCO)c3)cc2)[C@@]12C(=O)Nc1ccccc12 | 0.171 (inactive) | 0.464 | 0.323 (inactive) | 0.0285 (inactive) | -0.703 (inactive) | 0.0555 (inactive) | -0.547 | 0.209 (inactive) | -0.186 (inactive) | -0.538 |
| CC(C)[Si]1(C(C)C)OCc2cc(-c3ccc(-c4ccc(Cl)c(Cl)c4)o3)nc(-c3ccc(Oc4ccccc4)cc3)c21 | -1.08 (inactive) | -0.21 | 1.88 (inactive) | 0.352 (inactive) | 0.0032 (inactive) | 0.533 (inactive) | -0.203 | -4.58 (inactive) | 0.169 (inactive) | -1.54 |
| COCCOC(=O)N1C(=O)[C@@]2(c3cc(C#CCCO)ccc31)[C@H](c1ccc(O)cc1)N1[C@H](c3ccccc3)[C@H](c3ccccc3)OC(=O)[C@H]1[C@@H]2C(=O)NC[C@H](O)c1ccccc1 | 1.49 (inactive) | -0.218 | 3.31 (inactive) | 1.19 (inactive) | 0.624 (inactive) | 0.555 (inactive) | 0.0833 | 0.878 (inactive) | 0.521 (inactive) | -0.0839 |
| CC(CO)N1C(=O)[C@@H]2[C@H]3C(=O)OCC=C[C@H]3OC23C=CCN(c2ccc4ccccc4c2)C(=O)[C@@H]13 (stereo not given in full) | -0.855 (inactive) | 0.0927 | 0.201 (inactive) | 0.0537 (inactive) | 0.162 (inactive) | -0.0627 (inactive) | -0.409 | 0.405 (inactive) | 0.512 (inactive) | 1.79 |
| COc1ccc(CCNC(=O)[C@@]2(C)c3ccccc3C(=O)N(Cc3ccc(OC(F)(F)F)cc3)[C@H]2c2ccc(CO)cc2)cc1 | -0.933 (inactive) | -0.588 | 7.22 (inactive) | 1.67 (inactive) | 1.79 (inactive) | 1.16 (inactive) | 0.029 | -0.61 (inactive) | -0.547 (inactive) | -1.23 |
| Cc1ccc(S(=O)(=O)N2[C@@H](c3ccccc3)C(C(=O)O)=CC[C@H]2c2ccc(F)cc2)cc1 | -0.232 (inactive) | 0.214 | 2.05 (inactive) | 0.706 (inactive) | 1.1 (inactive) | 0.66 (inactive) | -0.0796 | 0.0361 (inactive) | 0.605 (inactive) | 0.953 |
| CCCCC(=C=CC[C@H](O)c1ccccc1OCCO)CCO | -0.0046 (inactive) | -0.245 | 4.53 (inactive) | 0.626 (inactive) | -0.0542 (inactive) | 0.331 (inactive) | -0.401 | -0.732 (inactive) | -0.145 (inactive) | -1.55 |
| COCCCNC(=O)[C@]1(Cc2ccccc2N=[N+]=[N-])N=C(c2ccc(OCCCO)cc2)O[C@@H]1c1ccccc1 | -0.112 (inactive) | 0.749 | 28.8 (active) | 22.5 (active) | 2.38 (inactive) | 3.2 (inactive) | 0.008 | -2.28 (inactive) | 0.471 (inactive) | 0.124 |
| COc1cc2c(cc1OC)CN(C(=O)[C@@H]1[C@H]3C(=O)O[C@H](c4ccccc4)[C@H](c4ccccc4)N3[C@H](c3ccc(O)cc3)[C@@]13C(=O)Nc1ccc(C#CC4=CCCCC4)cc13)CC2 | 2.03 (inactive) | 0.298 | 1.18 (inactive) | 0.925 (inactive) | 1.2 (inactive) | 1.23 (inactive) | 0.458 | 1.36 (inactive) | 1.03 (inactive) | -0.337 |
| CC(=O)NCCCC[C@@H]1NC(=O)[C@H]2C[C@@H](C(=O)NCCCCCN)[C@@H](c3ccc(O)cc3)N2C1=O | -0.556 (inactive) | 0.302 | 0.537 (inactive) | 0.33 (inactive) | 0.0814 (inactive) | 0.302 (inactive) | -0.413 | 0.178 (inactive) | -1.24 (inactive) | 1.01 |
| COc1ccc([Si](C)(C)[C@H]2[C@H](CC(=O)N(CCO)Cc3ccccc3)O[C@@]3(C(=O)N(Cc4ccc(N5C(=O)c6cccc7cccc5c67)cc4)c4ccccc43)[C@@H]2C)cc1 | -0.263 (inactive) | 0.542 | 15.2 (active) | 3.52 (inactive) | 1.24 (inactive) | 1.48 (inactive) | 0.294 | 1.52 (inactive) | 0.695 (inactive) | 2.88 |
| C=CCNC(=O)[C@@H]1[C@H]2C(=O)O[C@H](c3ccccc3)[C@H](c3ccccc3)N2[C@H](c2ccc(O)cc2)[C@@]12C(=O)Nc1ccc(C#CC3=CCCCC3)cc12 | -0.396 (inactive) | 1.56 | 1.71 (inactive) | 0.959 (inactive) | -0.587 (inactive) | 1.08 (inactive) | -0.424 | 1.51 (inactive) | 0.391 (inactive) | 0.578 |
| C=CC[C@H](O)c1ccc(O)c(F)c1 | -0.421 (inactive) | -0.555 | 0.307 (inactive) | 0.131 (inactive) | -0.304 (inactive) | 0.255 (inactive) | -0.165 | -1.32 (inactive) | -0.305 (inactive) | 0.113 |
| O=C1NC(=O)C2C1C=CC(C(O)C(c1ccccc1)c1ccccc1)N2Nc1ccccn1 (stereo not given) | -0.332 (inactive) | 0.228 | 0.186 (inactive) | 0.829 (inactive) | 0.156 (inactive) | 0.853 (inactive) | -0.681 | 0.738 (inactive) | -2.13 (inactive) | -1.47 |
| COC(=O)[C@@]1(Cc2ccc(F)cc2)[C@H]2c3cc(C(=O)N(C)C)n(CCF)c3C[C@H]2CN1C(=O)c1ccccc1 | 1.28 (inactive) | -0.012 | 2.02 (inactive) | -0.771 (inactive) | -1.04 (inactive) | -1.29 (inactive) | 0.456 | 0.532 (inactive) | 0.864 (inactive) | -3.46 |
